Results filed as inconclusive are left out. Calls of active or inactive are those of the source. Rule for the calls: active = hit-call score of the fitted dose curve at least 0.9, where 1 is the maximum; inconclusive = response in the unintended direction; inactive = score below 0.9.
Tests used:
[1] = target: bovine Estrogen Receptor (ER), ESR1 (gene 407238) (UniProt P49884); experiment: NVS_NR_bER: NovaScreen (NVS) Nuclear Receptor Binding Assay for bovine Estrogen Receptor (ER) (AID 2283345);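 note: actives lower the bound radioligand count which means they displace the ER ligand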
bovine Estrogen Receptor (ER), ESR1 (gene 407238), sequence (P49884 whole entry, looked up): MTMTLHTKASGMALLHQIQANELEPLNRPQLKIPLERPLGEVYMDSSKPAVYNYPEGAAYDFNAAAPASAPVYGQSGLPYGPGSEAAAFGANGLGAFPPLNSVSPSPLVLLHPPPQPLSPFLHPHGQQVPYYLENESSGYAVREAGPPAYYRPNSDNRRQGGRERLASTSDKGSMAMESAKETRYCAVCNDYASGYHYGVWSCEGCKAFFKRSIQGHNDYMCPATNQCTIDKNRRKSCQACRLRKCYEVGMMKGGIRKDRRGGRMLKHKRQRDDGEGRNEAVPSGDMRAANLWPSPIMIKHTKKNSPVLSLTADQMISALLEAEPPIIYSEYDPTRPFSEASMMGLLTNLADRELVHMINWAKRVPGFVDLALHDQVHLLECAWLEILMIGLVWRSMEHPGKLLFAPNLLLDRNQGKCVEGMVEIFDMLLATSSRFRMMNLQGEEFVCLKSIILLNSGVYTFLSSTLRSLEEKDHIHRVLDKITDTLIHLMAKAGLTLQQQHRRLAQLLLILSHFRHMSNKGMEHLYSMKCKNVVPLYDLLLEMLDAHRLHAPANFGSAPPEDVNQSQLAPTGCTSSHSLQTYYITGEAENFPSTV
In short: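 Cell-free radioligand binding with bovine uterine membrane extracts, read 18 hours after dosing by scintillation counting. Loss of signal versus DMSO baseline indicates displacement. Primary screen run in duplicate at 25 uM, actives followed in concentration series.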

[2] = target: Estrogen receptor (Homo sapiens) (UniProt P03372); experiment: NVS_NR_hER: NovaScreen (NVS) Nuclear Receptor Binding Assay for human Estrogen Receptor (ER) (AID 2283348)
Estrogen receptor (Homo sapiens), sequence (P03372 whole entry, looked up): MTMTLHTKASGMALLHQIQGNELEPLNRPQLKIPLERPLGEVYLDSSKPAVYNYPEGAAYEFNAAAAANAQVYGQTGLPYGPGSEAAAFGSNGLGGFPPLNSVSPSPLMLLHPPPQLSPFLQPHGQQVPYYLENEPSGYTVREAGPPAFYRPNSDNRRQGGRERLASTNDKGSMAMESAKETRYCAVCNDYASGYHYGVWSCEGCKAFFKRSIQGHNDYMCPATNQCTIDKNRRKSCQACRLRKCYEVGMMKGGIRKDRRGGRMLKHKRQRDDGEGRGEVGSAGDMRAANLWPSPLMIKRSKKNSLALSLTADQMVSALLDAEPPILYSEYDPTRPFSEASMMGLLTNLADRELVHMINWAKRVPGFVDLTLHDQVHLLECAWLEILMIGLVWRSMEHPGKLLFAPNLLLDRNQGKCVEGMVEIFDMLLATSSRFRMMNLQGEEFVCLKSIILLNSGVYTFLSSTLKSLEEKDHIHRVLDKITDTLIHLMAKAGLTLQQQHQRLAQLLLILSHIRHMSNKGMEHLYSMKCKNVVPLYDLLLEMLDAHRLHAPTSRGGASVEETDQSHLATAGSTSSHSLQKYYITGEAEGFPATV
In short: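 Cell-free MCF7-derived ER preparation, specific radioligand displaced by test compound, read by scintillation counting 18 h post-dosing. Duplicate single-point 25 uM screen, then concentration-response confirmation; DMSO baseline.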

[3] = TOX21_p53_BLA_p2_viability: Viability Assessment in the Tox21 HCT-116 p53 Agonism Beta-lactamase Assay, Phase 2 (AID 2283591);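 note: compound exposure lasted 16 h at 37 °C; actives lower the ATP signal meaning cytotoxicity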
In short: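 Cytotoxicity readout: CellTiter-Glo ATP luminescence, 30 min at room temperature, after the beta-lactamase read. Cells were HCT116 exposed 16 h at 37C to compounds pin-transferred at 217-fold dilution from DMSO stocks.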

[4] = target: Cellular tumor antigen p53 (Homo sapiens) (UniProt P04637); experiment: TOX21_p53_BLA_p3_ratio: Tox21 HCT-116 p53 Agonism Beta-lactamase Assay, Ratio, Phase 3 (AID 2283596)
Cellular tumor antigen p53 (Homo sapiens), sequence (P04637 whole entry, looked up): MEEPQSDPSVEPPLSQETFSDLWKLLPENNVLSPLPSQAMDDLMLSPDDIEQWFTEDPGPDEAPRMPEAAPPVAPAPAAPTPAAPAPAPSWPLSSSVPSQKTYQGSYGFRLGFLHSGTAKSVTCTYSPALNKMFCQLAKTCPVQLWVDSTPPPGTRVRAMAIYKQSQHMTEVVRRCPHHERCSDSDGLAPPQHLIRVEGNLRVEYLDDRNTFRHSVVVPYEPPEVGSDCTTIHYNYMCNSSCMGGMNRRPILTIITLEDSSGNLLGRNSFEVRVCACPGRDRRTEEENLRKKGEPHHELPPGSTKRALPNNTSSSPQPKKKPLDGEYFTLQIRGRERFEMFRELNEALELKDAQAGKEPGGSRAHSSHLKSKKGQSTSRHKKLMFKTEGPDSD
In short: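 Cells were seeded at 4000/well, rested 5 h at 37C, then dosed with DMSO compound solutions (217-fold dilution) for 16 h. CCF4-AM substrate was loaded for 2 h at room temperature, and the 460/530 nm emission ratio was fitted for gain of signal versus DMSO.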

[5] = TOX21_p53_BLA_p5_viability: Viability Assessment in the Tox21 HCT-116 p53 Agonism Beta-lactamase Assay, Phase 5 (AID 2283600)
In short: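 Luciferase-coupled ATP quantitation of cells treated for 16 h (37C, 5% CO2) with test chemicals delivered in DMSO via a 217-fold dilution; 4000 cells/well; reagent incubated 30 min at room temperature before luminescence reading.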

[6] = target: Cellular tumor antigen p53 (Homo sapiens) (UniProt P04637); experiment: TOX21_p53_BLA_p2_ratio: Tox21 HCT-116 p53 Agonism Beta-lactamase Assay, Ratio, Phase 2 (AID 2283592)
In short: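 Ratio endpoint: beta-lactamase cleavage of CCF4-AM, blue (460 nm) over green (530 nm). HCT116 reporter line; 16 h treatment, 37C; substrate 2 h RT.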

[7] = TOX21_p53_BLA_p3_viability: Viability Assessment in the Tox21 HCT-116 p53 Agonism Beta-lactamase Assay, Phase 3 (AID 2283593);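 note: cells exposed to compound for 16 h before reading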
In short: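 Cellular ATP was quantified by CellTiter-Glo luminescence, read after 30 min at room temperature. Beforehand, HCT116 cells (4000/well) received compound 5 h post-seeding, 217-fold diluted from DMSO, then incubated 16 h at 37C.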

[8] = TOX21_p53_BLA_p4_viability: Viability Assessment in the Tox21 HCT-116 p53 Agonism Beta-lactamase Assay, Phase 4 (AID 2283597);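 note: hits lower the luminescence signal meaning cytotoxicity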
In short: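 Cytotoxicity was inferred from loss of CellTiter-Glo luminescence. HCT116 cells had been dosed with compounds after 5 h plating, incubated 16 h at 37C and 5% CO2, and exposed to the CCF4-AM substrate for 2 h.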

[9] = target: Cellular tumor antigen p53 (Homo sapiens) (UniProt P04637); experiment: TOX21_p53_BLA_p5_ratio: Tox21 HCT-116 p53 Agonism Beta-lactamase Assay, Ratio, Phase 5 (AID 2283599)
In short: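 Beta-lactamase reporter ratio (blue 460 nm over green 530 nm, 405 nm excitation) after 2 h CCF4-AM loading, in HCT-116 cells exposed 16 h at 37 C to compounds pinned at 217-fold dilution. Increases relative to DMSO baseline scored.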

[10] = target: Cellular tumor antigen p53 (Homo sapiens) (UniProt P04637); experiment: TOX21_p53_BLA_p4_ratio: Tox21 HCT-116 p53 Agonism Beta-lactamase Assay, Ratio, Phase 4 (AID 2283601)
In short: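 Signal is the blue/green (460nm/530nm) ratio of cleaved versus uncleaved CCF4-AM substrate, read after 2 h substrate loading. Cells were HCT116 carrying the p53-responsive beta-lactamase reporter, dosed 16 h at 37C, 5% CO2; CellTiter-Glo measured in parallel.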

[11] = target: Norway rat Vesicular Monoamine Transporter (VMAT2), neurotransmitter transporter, Slc18a2 (gene 25549) (UniProt Q01827); experiment: NVS_TR_rVMAT2: NovaScreen (NVS) Transporter Assay for Norway rat Vesicular Monoamine Transporter (VMAT2), neurotransmitter transporter (AID 2283376);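 note: actives lower the bound radioligand signal below the DMSO level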
Norway rat Vesicular Monoamine Transporter (VMAT2), neurotransmitter transporter, Slc18a2 (gene 25549), sequence (Q01827 whole entry, looked up): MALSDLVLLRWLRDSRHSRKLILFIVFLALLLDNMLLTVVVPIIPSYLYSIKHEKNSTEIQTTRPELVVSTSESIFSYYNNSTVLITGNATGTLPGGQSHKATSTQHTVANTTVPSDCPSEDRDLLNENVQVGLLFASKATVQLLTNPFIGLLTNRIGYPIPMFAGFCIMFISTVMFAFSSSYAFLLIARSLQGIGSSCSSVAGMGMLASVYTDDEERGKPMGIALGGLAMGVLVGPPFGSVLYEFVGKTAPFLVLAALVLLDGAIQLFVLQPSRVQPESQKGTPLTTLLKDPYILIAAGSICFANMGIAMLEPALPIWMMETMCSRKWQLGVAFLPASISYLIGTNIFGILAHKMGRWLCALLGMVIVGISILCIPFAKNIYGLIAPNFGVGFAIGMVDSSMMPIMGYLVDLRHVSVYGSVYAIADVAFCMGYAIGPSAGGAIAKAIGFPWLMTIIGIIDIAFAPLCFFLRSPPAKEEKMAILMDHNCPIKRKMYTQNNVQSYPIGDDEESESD
In short: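 Using rat forebrain membranes, specific radioligand binding to VMAT2 was measured by filtration and scintillation counting after 1 hour. Chemicals screened at 25 uM in duplicate, actives retested in concentration series, DMSO baseline.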

[12] = target: Voltage-dependent N-type calcium channel subunit alpha-1B (Rattus norvegicus) (UniProt Q02294); experiment: NVS_IC_rCaChN: NovaScreen (NVS) Ion Channel Assay for rat Calcium Channel, Type N (CaChN) (AID 2283317)
[13] = tested on: guinea pig Atrionatriuretic Peptide Receptor A (ANPA), gene 100135578; experiment: NVS_GPCR_gANPA: NovaScreen (NVS) G Protein-Coupled Receptor Assay for guinea pig Atrionatriuretic Peptide Receptor A (ANPA) (AID 2283291)
In short: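 Displacement of specific radioligand from guinea pig cerebellum membranes was read by scintillation after 1 h. A duplicate single-point screen at 25 uM was followed by a concentration series up to 50 uM, analysed relative to DMSO.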

[14] = target: mouse Estrogen Receptor alpha (Era), Esr1 (gene 13982) (UniProt P19785); experiment: NVS_NR_mERa: NovaScreen (NVS) Nuclear Receptor Binding Assay for mouse Estrogen Receptor alpha (Era) (AID 2283378)
mouse Estrogen Receptor alpha (Era), Esr1 (gene 13982), sequence (P19785 whole entry, looked up): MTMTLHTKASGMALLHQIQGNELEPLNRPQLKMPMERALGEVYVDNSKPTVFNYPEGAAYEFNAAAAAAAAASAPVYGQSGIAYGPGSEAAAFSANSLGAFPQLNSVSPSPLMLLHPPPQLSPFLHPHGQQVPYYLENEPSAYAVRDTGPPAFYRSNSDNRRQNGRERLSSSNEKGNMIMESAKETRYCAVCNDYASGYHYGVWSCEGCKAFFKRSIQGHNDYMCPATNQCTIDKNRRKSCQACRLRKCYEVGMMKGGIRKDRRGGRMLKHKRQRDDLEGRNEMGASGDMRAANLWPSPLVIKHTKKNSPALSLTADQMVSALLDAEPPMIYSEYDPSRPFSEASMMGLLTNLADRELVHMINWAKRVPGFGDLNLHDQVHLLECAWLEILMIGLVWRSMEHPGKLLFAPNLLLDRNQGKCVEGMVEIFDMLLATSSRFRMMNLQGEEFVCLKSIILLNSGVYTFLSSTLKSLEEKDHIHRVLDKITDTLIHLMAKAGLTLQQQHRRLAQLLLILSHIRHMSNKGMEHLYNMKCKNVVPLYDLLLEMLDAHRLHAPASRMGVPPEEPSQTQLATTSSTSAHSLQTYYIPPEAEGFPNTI
In short: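 Cell-free radioligand binding with extracted mouse Era protein; competitive displacement of radiolabelled ligand, read by filter-based scintillation counting 18 hours after dosing. Loss of signal versus DMSO baseline taken as binding; single screening concentration 25 uM, actives followed in concentration series.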

[15] = ACEA_ER_AUC_viability: ACEA Biosciences xCELLigence Real-Time Cell Analysis on Estrogen Receptor Agonism for Viability (AID 2283782);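 note: hit means loss of impedance signal meaning reduced cell growth or viability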
In short: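 Viability endpoint: reduced impedance area under the curve relative to DMSO, recorded by real-time electrode sensing over ~80 h of continuous exposure. Duplicate plates of T47D in hormone-depleted medium; eight concentrations, 1:4 dilutions, 100 uM maximum.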

[16] = target: rat Oxytocin Receptor (OXT), Oxtr (gene 25342) (UniProt P70536); experiment: NVS_GPCR_rOXT: NovaScreen (NVS) G Protein-Coupled Receptor Assay for rat Oxytocin Receptor (OXT) (AID 2283330)
rat Oxytocin Receptor (OXT), Oxtr (gene 25342), sequence (P70536 whole entry, looked up): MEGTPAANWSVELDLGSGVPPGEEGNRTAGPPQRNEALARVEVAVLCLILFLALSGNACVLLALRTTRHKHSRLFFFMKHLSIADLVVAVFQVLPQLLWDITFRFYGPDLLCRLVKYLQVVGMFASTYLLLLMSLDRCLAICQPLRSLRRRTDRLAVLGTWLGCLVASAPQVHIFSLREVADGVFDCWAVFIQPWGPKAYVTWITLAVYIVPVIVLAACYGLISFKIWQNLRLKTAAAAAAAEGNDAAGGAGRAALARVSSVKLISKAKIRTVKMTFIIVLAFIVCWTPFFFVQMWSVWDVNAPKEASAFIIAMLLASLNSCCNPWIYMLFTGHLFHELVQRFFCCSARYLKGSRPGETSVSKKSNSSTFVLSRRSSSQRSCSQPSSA
In short: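 Binding to rat uterine membrane receptor was followed by scintillation counting of filter-trapped radioligand after 1 h. A 25 uM duplicate single-point screen preceded concentration series with a top of 50 uM. Signal loss was analysed relative to DMSO.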

[17] = target: rat Neurotensin Receptor (NTS), Ntsr1 (gene 366274) (UniProt P20789); experiment: NVS_GPCR_rNTS: NovaScreen (NVS) G Protein-Coupled Receptor Assay for rat Neurotensin Receptor (NTS) (AID 2283308)
rat Neurotensin Receptor (NTS), Ntsr1 (gene 366274), sequence (P20789 whole entry, looked up): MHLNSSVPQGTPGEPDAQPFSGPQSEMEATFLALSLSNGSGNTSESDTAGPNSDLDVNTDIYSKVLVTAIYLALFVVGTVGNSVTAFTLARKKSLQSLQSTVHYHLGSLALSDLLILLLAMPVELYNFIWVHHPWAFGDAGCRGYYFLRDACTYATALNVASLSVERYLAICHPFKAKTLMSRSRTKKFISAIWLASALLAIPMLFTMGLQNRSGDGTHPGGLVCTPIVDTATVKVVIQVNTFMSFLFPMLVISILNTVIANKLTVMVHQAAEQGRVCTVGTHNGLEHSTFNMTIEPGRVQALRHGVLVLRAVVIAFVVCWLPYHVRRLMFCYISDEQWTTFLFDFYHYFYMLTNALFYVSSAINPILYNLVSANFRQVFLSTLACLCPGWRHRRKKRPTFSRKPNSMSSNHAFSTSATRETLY
In short: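 Single-point duplicates at 25 uM, then concentration series to 50 uM max for hits, measured radioligand displacement on rat forebrain membrane preparations. Bound label counted by filtration scintillation at 1 h; signal loss relative to DMSO fitted.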

[18] = target: PGR (gene 5241) (UniProt P06401); experiment: TOX21_PR_BLA_Followup_Antagonist_ratio: Tox21 HEK293 Progesterone Receptor (PR) Antagonism Beta-lactamase Follow-Up Assay, Ratio (AID 2283934);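 note: PR-UAS-bla HEK293T cells stimulated with 1 nM R5020 agonist for 16 hr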
PGR (gene 5241), sequence (P06401 whole entry, looked up): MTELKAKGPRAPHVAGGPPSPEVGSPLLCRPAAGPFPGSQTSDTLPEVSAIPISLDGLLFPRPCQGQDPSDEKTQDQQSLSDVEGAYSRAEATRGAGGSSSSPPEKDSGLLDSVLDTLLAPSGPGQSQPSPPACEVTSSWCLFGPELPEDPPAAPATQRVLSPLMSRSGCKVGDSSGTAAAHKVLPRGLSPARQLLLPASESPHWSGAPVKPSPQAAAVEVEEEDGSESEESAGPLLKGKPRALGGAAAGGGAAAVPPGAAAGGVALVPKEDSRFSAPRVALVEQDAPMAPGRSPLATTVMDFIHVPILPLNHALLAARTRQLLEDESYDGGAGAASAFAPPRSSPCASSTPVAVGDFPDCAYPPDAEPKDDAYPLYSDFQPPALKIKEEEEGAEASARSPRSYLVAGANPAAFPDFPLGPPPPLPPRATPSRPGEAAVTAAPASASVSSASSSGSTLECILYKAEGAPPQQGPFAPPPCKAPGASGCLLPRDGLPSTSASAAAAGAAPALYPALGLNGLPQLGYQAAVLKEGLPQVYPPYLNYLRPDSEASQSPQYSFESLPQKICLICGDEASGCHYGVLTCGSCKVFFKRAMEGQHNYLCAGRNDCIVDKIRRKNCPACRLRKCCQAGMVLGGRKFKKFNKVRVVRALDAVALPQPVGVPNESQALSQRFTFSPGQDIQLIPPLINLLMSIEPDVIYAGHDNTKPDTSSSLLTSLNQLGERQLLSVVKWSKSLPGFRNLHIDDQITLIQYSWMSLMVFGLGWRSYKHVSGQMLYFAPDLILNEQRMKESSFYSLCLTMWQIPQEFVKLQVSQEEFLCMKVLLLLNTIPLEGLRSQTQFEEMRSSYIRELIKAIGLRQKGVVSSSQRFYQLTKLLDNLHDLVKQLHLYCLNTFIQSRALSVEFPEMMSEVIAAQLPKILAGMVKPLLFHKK
In short: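 Cells are plated, rested 6 hr, then dosed with test compound in DMSO and challenged with 1 nM promegestone. After 16 hr incubation, substrate loading for 2 h at room temperature precedes fluorescence reading; viability is measured in the same wells.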

[19] = TOX21_PR_BLA_Followup_Agonist_viability: Viability Assessment in the Tox21 HEK293 Progesterone Receptor (PR) Agonism Beta-lactamase Follow-Up Assay (AID 2283935);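 note: signal loss means lower viability so actives are cytotoxic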
In short: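 Cells were plated in medium with 2% charcoal-stripped FBS and rested 6 hr. Compounds in DMSO were then added for 16 hr at 37C, followed by the FRET substrate step and CellTiter-Glo luminescence after 30 min.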

[20] = TOX21_PR_BLA_Followup_Antagonist_viability: Viability Assessment in the Tox21 HEK293 Progesterone Receptor (PR) Antagonism Beta-lactamase Follow-Up Assay (AID 2283936);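 note: cells exposed to compound with R5020 agonist for 16 h; hits lower the luminescence signal meaning cytotoxicity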
In short: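 PR-UAS-bla HEK293T cells in medium with 2% charcoal-stripped FBS were treated with compounds plus R5020 for 16 hr at 37C. After the beta-lactamase read, CellTiter-Glo was added to the same wells and luminescence read after 30 min at room temperature.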

[21] = target: PGR (gene 5241) (UniProt P06401); experiment: TOX21_PR_LUC_Followup_Antagonist: Tox21 HEK293 Progesterone Receptor (PR) Antagonism Luciferase Follow-Up Assay (AID 2283938);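 note: curve fitted upward as signal gain over DMSO baseline despite antagonist label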
In short: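 HEK293-PR-A-luc cells were precultured 5 days in medium with 10% charcoal-stripped FBS, seeded 3,000/well, then exposed to compounds in DMSO for 16 h at 37C. Luciferase was read by ONE-Glo luminescence after 30 min at room temperature.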

[22] = TOX21_PR_LUC_Followup_Antagonist_viability: Viability Assessment in the Tox21 HEK293 Progesterone Receptor (PR) Antagonism Luciferase Follow-Up Assay (AID 2283940)
In short: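 HEK293-PR-A-luc, 3,000 cells/well; 5 h at 37C/0% CO2; compound pin transfer; 16 h incubation; CellTiter-Glo ATP luminescence, signal loss = cytotoxicity.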

[23] = TOX21_PR_LUC_Followup_Agonist_viability: Viability Assessment in the Tox21 HEK293 Progesterone Receptor (PR) Agonism Luciferase Follow-Up Assay (AID 2283941);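 note: loss of signal means cytotoxicity so actives lower viability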
In short: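 Multiplexed viability endpoint of the PR agonist luciferase follow-up: HEK293-PR-A-luc cells treated 16 h at 37C, with viability scored as decrease in CellTiter-Glo ATP signal.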

Question: With `c1coc(-c2nc3ccccc3[nH]2)c1` as the compound, how does the outcome [1] read?
Answer: The outcome was “inactive”.

Question: What about the outcome [2] of the same compound?
Answer: Its outcome is “inactive”.

Question: And the outcome [3]?
Answer: Its outcome is “inactive”.

Question: And the outcome [4]?
Answer: The outcome was “inactive”.

Question: And the outcome [5]?
Answer: The outcome was “inactive”.

Question: With `O=[N+]([O-])c1ccc(Oc2ccc(C(F)(F)F)cc2[N+](=O)[O-])cc1` as the compound, how does the outcome [1] read?
Answer: Its outcome is “inactive”.

Question: What about the outcome [3] of the same compound?
Answer: Its outcome is “inactive”.

Question: And the outcome [6]?
Answer: Its outcome is “inactive”.

Question: And the outcome [7]?
Answer: Its outcome is “inactive”.

Question: And the outcome [4]?
Answer: Its outcome is “inactive”.

Question: What about the outcome [8] of the same compound?
Answer: The outcome was “inactive”.

Question: And the outcome [9]?
Answer: The outcome was “inactive”.

Question: What about the outcome [5] of the same compound?
Answer: The outcome was “inactive”.

Question: What about the outcome [10] of the same compound?
Answer: The outcome was “inactive”.

Question: With `C=C(C)C(=O)OCCOCCOCCOC(=O)C(=C)C` as the compound, how does the outcome [11] read?
Answer: Its outcome is “inactive”.

Question: With `CNCc1ccc(NC(=O)c2c[nH]c3c2C(=O)CCC3)cc1` as the compound, how does the outcome [12] read?
Answer: Its outcome is “inactive”.

Question: Which outcome [11] does the source give for `[Cl][Sc]([Cl])[Cl]` here?
Answer: The outcome was “inactive”.

Question: With `O=C(OCCCCCCOC(=O)c1ccccc1)c1ccccc1` as the compound, how does the outcome [13] read?
Answer: The outcome was “inactive”.

Question: For `COP(=O)(OC)Oc1ccc([N+](=O)[O-])cc1`, which outcome [1] is on record?
Answer: Its outcome is “inactive”.

Question: And the outcome [2]?
Answer: The outcome was “inactive”.

Question: What about the outcome [14] of the same compound?
Answer: The outcome was “inactive”.

Question: And the outcome [7]?
Answer: Its outcome is “inactive”.

Question: And the outcome [4]?
Answer: Its outcome is “inactive”.

Question: And the outcome [9]?
Answer: The outcome was “inactive”.

Question: What about the outcome [5] of the same compound?
Answer: The outcome was “inactive”.

Question: And the outcome [10]?
Answer: The outcome was “inactive”.

Question: And the outcome [15]?
Answer: The outcome was “inactive”.

Question: For `NC(N)=O`, which outcome [16] is on record?
Answer: The outcome was “inactive”.

Question: With `COC(=O)c1ccc(I)cc1S(=O)(=O)NC(=O)Nc1nc(C)nc(OC)n1` as the compound, how does the outcome [17] read?
Answer: The outcome was “inactive”.

Question: For `COP(=S)(NC(C)C)Oc1ccc(C)cc1[N+](=O)[O-]` (configuration not stated), which AC50 [1] is on record?
Answer: Its AC50 is 9.3 µM (active).

Question: And the AC50 [2]?
Answer: The AC50 was 11.5 µM (active).

Question: And the AC50 [18]?
Answer: Its AC50 is 20.3 µM (active).

Question: And the outcome [19]?
Answer: Its outcome is “inactive”.

Question: And the outcome [20]?
Answer: The outcome was “inactive”.

Question: And the AC50 [21]?
Answer: The AC50 was 21.2 µM (active).

Question: And the outcome [22]?
Answer: The outcome was “inactive”.

Question: And the outcome [23]?
Answer: Its outcome is “inactive”.

Source: PubChem BioAssay (EPA / NIEHS)
